# Compounds with a hit are over-represented: about 19% of the library has one in this group of screens.
# ELG1 DNA repair: blocks ELG1-dependent DNA repair in HEK293T cells | Potency, µM (highest dose often 46.1 µM), usual class: inhibitors | 330,000 tested, 2.3% active | HEK293T ELG1-luciferase reporter, luminescence, 16 h; DNA damage induced by 5-fluorouridine; further: nearly all actives have a fitted effect of over 55% in size
#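 Step one: seed 2,000 cells per well. Step two: pin-transfer compound or DMSO alongside 5-fluorouridine. Step three: incubate 16 hr, 37 °C, 5% CO2. Step four: add ONE-Glo, wait 30 min, read luminescence.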
# IL-1B inflam inh: inflammasome signaling inhibition, IL-1 beta readout; THP-1 LPS/ATP IL-1B secretion, AlphaLISA, 16 h; active compounds read low; activity change, % at 57.5 µM; 360,000 tested, 4.7% active; AID 743279; in the data active means activity change below about -50%; inconclusive means mostly about -30% to -49%
#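 Secreted IL-1B measured by AlphaLISA bead assay after 16 h compound exposure of THP-1 cells; compounds (final up to 57.5 uM) added 1 h before LPS (250 ng/mL) and ATP (1.25 mM) stimulation; lower signal means less secretion.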
# DT40 TDP1 CPT: growth inhibition of DT40 Tdp1-/-;hTDP1 cells with camptothecin (screen for TDP1 inhibitors). chicken DT40 Tdp1-/-;hTDP1 cells + 20 nM CPT, ATP luminescence, 48 h. Potency, µM (top dose mostly 46.2 µM), most hits filed as inhibitors. 420,000 tested, 12% active; further: nearly all actives have a fitted effect of over 55% in size
#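 Chicken DT40 Tdp1-/- cells complemented with human TDP1, 400 cells/well, exposed to compounds plus 20 nM camptothecin for at least 48 h at 37 C; viability read as ATP content by CellTiter-Glo luminescence.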
# TDP1 inh: blocks human tyrosyl-DNA phosphodiesterase 1 | Q9NUW8 | recombinant TDP1, AlphaScreen DNA substrate cleavage | Potency, µM (highest dose often 130 µM), hits mostly inhibitors | 350,000 tested, 0.28% active | AID 485290; further: nearly all actives have a fitted effect of over 40% in size
# Target sequence (Q9NUW8 whole entry, looked up): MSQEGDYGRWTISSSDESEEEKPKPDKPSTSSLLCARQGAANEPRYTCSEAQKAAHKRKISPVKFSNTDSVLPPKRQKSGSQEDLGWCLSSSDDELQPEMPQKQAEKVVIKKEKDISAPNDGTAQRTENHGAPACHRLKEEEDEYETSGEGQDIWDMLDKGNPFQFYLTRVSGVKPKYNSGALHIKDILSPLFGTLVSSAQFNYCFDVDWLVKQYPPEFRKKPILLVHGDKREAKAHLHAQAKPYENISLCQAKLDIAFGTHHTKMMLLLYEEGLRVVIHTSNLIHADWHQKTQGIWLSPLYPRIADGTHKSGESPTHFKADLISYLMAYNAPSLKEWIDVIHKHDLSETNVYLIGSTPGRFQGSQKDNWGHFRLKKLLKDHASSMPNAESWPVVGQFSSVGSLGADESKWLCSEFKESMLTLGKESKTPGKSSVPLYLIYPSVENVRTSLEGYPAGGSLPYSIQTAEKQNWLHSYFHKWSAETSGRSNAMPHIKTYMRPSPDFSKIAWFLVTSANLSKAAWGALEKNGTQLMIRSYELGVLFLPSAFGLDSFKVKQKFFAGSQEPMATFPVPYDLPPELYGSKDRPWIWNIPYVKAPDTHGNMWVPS
#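 Steps: enzyme plus compound, 15 min RT; add biotin/phosphotyrosine-FITC oligonucleotide (15 nM final), react 5 min; add donor/acceptor beads (10 ug/ml final), 10 min; read AlphaScreen. Tdp1 at 1 nM final.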
# Giardia kill: Giardia lamblia killing. 340,000 tested, 0.15% active. Giardia lamblia trophozoite viability. AID 540267. activity change, % at 7.66 µM, hits read low; in the data active means activity change below about -80%; inconclusive means between about -30% and that limit;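 further: parasites exposed to compound for two days anaerobically before the ATP read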
#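 ATP-content bioluminescence gauges trophozoite survival. Cells (100/well) receive compound and incubate anaerobically for 48 hrs at 37 deg C; detection reagent follows for 15-30 min at room temperature.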
# DT40 TDP1 no CPT: qHTS for Inhibitors of human tyrosyl-DNA phosphodiesterase 1 (TDP1): qHTS in cells in absence of CPT. Potency, µM (top dose mostly 46.2 µM), actives largely listed as inhibitors. DT40 Tdp1-/- hTDP1 cells, no CPT, ATP luminescence, 48 h. 420,000 tested, 15% active; further: nearly all actives have a fitted effect of over 55% in size
#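 Chicken DT40 Tdp1-/- cells complemented with human TDP1, screened without camptothecin (DMSO vehicle only), 400 cells/well. Compounds pin-transferred, cells incubated at 37 °C for at least 48 hr. Growth read as ATP-dependent luminescence (CellTiter-Glo, 30 min at RT).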
# A number is an active result; - = inactive; ? = inconclusive; . = not tested or not shown. Unless noted, the call rests on the fitted dose curve; in most records, active means well fitted curve in the direction sought with a large enough effect; inconclusive means small, poorly fitted or top-dose-only effect, or another doubt; inactive means no such curve, though single readings can be large; an effect the other way counts as inactive or inconclusive.
SMILES,ELG1 DNA repair,IL-1B inflam inh,DT40 TDP1 CPT,TDP1 inh,Giardia kill,DT40 TDP1 no CPT
Cc1cc(=O)oc2c3c(cc(OCC(=O)NCc4ccncc4)c12)OC(C)(C)CC3,-,-,?,.,-,23µM
CCc1csc(CNC(=O)C2CCC(=O)N(Cc3cccc(F)c3)C2)n1 (centres undefined),-,-,-,-,-,-
COc1ccccc1C(=O)NNC1=NS(=O)(=O)c2ccccc21,?,-,-,.,-,-
O=C(c1ccncc1)N1CCCC(N2CCN(c3cccc(C(F)(F)F)c3)CC2)C1 (centres undefined),-,-,16µM,-,-,?
CS(=O)(=O)c1ccc(Cl)c(NC(=O)CN2CCCC2c2ccc3c(c2)OCCCO3)c1 (centres undefined),?,-,?,-,-,?
CC(Oc1ccc(C(C)(C)C)cc1)c1ccnc2nc(/N=C/N(C)C)nn12 (centres undefined),-,-,15.8µM,-,-,?
O=C(O)c1ccc(N/N=C/C=C/c2ccc([N+](=O)[O-])o2)cc1,-,-,8.2µM,-,?,23µM
CN1CCc2c(sc(NC(=O)CSc3ccccc3)c2-c2nc3ccccc3s2)C1,.,.,?,-,-,21µM
Cc1ccccc1NC1c2ccccc2C(=O)N1Cc1ccco1 (centres undefined),-,-,-,-,-,-
COC(=O)c1cc(OC)c(OC)cc1NC(=S)N1CCN(C/C=C/c2ccccc2)CC1,?,-,-,-,-,?
CCn1cc(Cl)c(C(=O)Nc2nccs2)n1,?,-,-,-,-,-
Cc1ccc(C)c(N(CC(=O)Nc2ccccc2C(=O)NCc2ccco2)S(=O)(=O)c2ccccc2)c1,23µM,-,?,-,-,16µM
COc1cccc(-n2cnc3c(sc4nc(N5CCOCC5)c5c(c43)CCCC5)c2=O)c1,-,-54,?,-,-,18µM
CC1(C(=O)NS(=O)(=O)c2cccc(F)c2)CCN1C(=O)C1CCCCC1 (centres undefined),.,-,-,.,.,-
Cc1cccc(N2CCN(C(C(=O)NCc3ccccc3)c3ccco3)CC2)c1C (centres undefined),.,-,?,.,.,?
O=C(Cn1c2ccc(F)cc2c2nc3n(c(=O)c21)CCS3)NCC1CCCO1 (centres undefined),-,-,-,-,-,-
c1nc(NC2CC2)c2cc(-c3ccoc3)ccc2n1,.,.,?,.,.,-
COc1cc(/C=N\NC(=O)c2sc(N)nc2C)cc(OC)c1OC,-,-79,?,-,-,13µM
CCOc1ccc2nc(SC3CC(=O)N(c4ccc(OC)cc4OC)C3=O)sc2c1 (centres undefined),?,-,4.61µM,-,-,3.26µM
O=C(NCCCN1CCN(c2ccccc2)CC1)c1nnc(Cc2ccc(F)cc2)o1,.,.,?,-,.,25.9µM
N#CCCCN1C(=O)C(=C(C#N)C#N)c2ccccc21,-,-,16.4µM,-,-,?
O=C(Nc1nnc(CCc2ccccc2)s1)c1cccc(F)c1,?,-,-,-,-,-
O=C1/C(=C\c2ccco2)SC(=S)N1C1CCS(=O)(=O)C1 (centres undefined),-,.,23µM,-,-,21µM
O=C(NCc1cccs1)c1ccc2c(c1)sc1nc(-c3ccccc3)cn12,.,.,18µM,-,.,23µM
O=c1ccn([C@@H]2O[C@H](CNCc3c(OCc4ccccc4F)ccc4ccccc34)[C@@H](O)[C@H]2O)c(=O)[nH]1,.,-58,16µM,.,.,?
SMILES,ELG1 DNA repair,IL-1B inflam inh,DT40 TDP1 CPT,TDP1 inh,Giardia kill,DT40 TDP1 no CPT
CSc1ccccc1OCc1cc(C(=O)N(C)C(C)c2nc(C)cs2)no1 (centres undefined),-,-,?,-,-,?
COc1ccc(C)cc1S(=O)(=O)Nc1cccc(-c2ccc(N3CCCC3)nn2)c1,.,.,-,-,.,-
COCCNc1nc(N2CCCCC2)c2cnn(C)c2n1,-,-,-,-,-,?
CC(=O)c1ccc(N2CCN(S(=O)(=O)c3ccc(-c4cc(C(F)(F)F)on4)s3)CC2)cc1,.,.,-,-,.,?
O=C1CC(c2ccccc2F)c2cc3c(cc2N1)CCC3 (centres undefined),-,-,3.3µM,-,-,4.6µM
Cc1ccccc1C(C(=O)NCc1ccco1)N(CC1CCCO1)C(=O)Cn1nnc2ccccc21 (centres undefined),?,-,?,-,-,-
O=C(Nc1ccc(Cl)c(-c2nc3ccccc3o2)c1)c1cccc2c(Cl)cccc12,.,.,-,-,.,-
CCCCCCCCC(=O)NCc1cc(OC)c(O)cc1I,.,.,?,-,.,?
COc1ccccc1-c1noc(CSc2nc3ccc(C)cc3[nH]2)n1,.,.,?,-,.,16.4µM
CNC(=O)c1ccc2nc(-c3cccc(C)c3)c(-c3cccc(C)c3)nc2c1,.,.,11µM,-,-,10µM
CCN1CCc2c(OCc3ccccc3)cccc2C1=O,?,?,-,-,-,?
CCN(CC)C(=O)[C@H]1CC(CC(=O)NCCCN(C)C)C(=O)N2CCc3c([nH]c4ccccc34)[C@]12C (some centres undefined),-,-,-,-,-,-
COc1cc(/C=N/NC(=O)c2ccc(-n3cccc3)cc2)ccc1O,?,-69,?,-,-,?
Cc1cc(NC(=O)CSc2ccc3nnc(CCNS(=O)(=O)c4ccccc4)n3n2)no1,-,-,-,-,-,-
Cc1cc(C(=O)Nc2ncn[nH]2)ccc1[N+](=O)[O-],-,-,-,-,-,-
CCOc1ccc(CCNC(=O)CCc2c(C)nc3cc(-c4ccccc4OC)nn3c2C)cc1,.,.,?,-,.,15µM
CCCCN1C(=O)C(CC(=O)NC2CCCC2)CC(C(=O)N2CCCCCC2)=C1C (centres undefined),.,.,-,.,.,-
CCCNC(=S)N1CCC(C(=O)c2ccc3c(c2)OCCO3)CC1,?,-,?,-,-,?
CC1(C)Cc2nc3sc4c(=O)n(CC(=O)NCc5ccco5)cnc4c3cc2CO1,?,-,4.61µM,-,-,8.2µM
CC(NCC(=O)Nc1ccccc1C(=O)NC1CC1)c1ccco1 (centres undefined),-,-,-,-,-,-
N#C/C(=C/c1cccnc1)c1ccccc1,-,-,-,.,-,-
CC1(C)S[C@@H]2[C@H](NC(=O)C(C(=O)Oc3ccc4c(c3)CCC4)c3ccccc3)C(=O)N2[C@H]1C(=O)O (some centres undefined),.,.,-,.,.,-
CCc1ccc(S(=O)(=O)Nc2ccc(O)c3ccccc23)cc1,?,-,6.51µM,.,-,6.51µM
O=C(c1ccccc1)c1ccc(OCC(O)CN2CCN(Cc3ccccc3)CC2)cc1 (centres undefined),-,?,21µM,-,-,23µM
Cc1ccc(C)n1-c1ccc(-c2ccn[nH]2)cc1,?,-70.5,?,-,-,?

# Compound activity from PubChem BioAssay.
